Here are results for one molecule from the supplement of paper PMC8728848.

Common to all, as to test: glycan array binding signal (z-score within array); higher = stronger binding
Common to all, as to settings: glycan notation: IUPAC condensed, linker removed

Experiment [1] deals with Neu5Ac(a2-3)Gal(b1-3)GalNAc. The method in brief: (§1)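 Glycan array data were curated from 3228 arrays in the Consortium for Functional Glycomics database and kept only where the protein sequence was available. Glycan names were converted to IUPAC-condensed notation, and columns mapping to the same glycan were averaged. The binding signal is a within-array Z-score, averaged across arrays of the same protein sequence at different concentrations or buffers and across linkers. Negative Z-scores can be read as non-binding.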

The target of experiment [2] is Neu5Ac(a2-3)Gal(b1-3)GalNAc(b1-4)[Neu5Ac(a2-8)Neu5Ac(a2-3)]Gal(b1-4)Glc. In outline: as §1
The target in experiment [3] is Neu5Ac(a2-3)Gal(b1-4)GlcNAc(b1-3)Gal(b1-4)GlcNAc(b1-3)Gal(b1-4)GlcNAc. The method in brief: as §1
Experiment [4] has as its target Neu5Ac(a2-3)Gal(b1-4)GlcNAc(b1-6)[Gal(b1-3)]GalNAc. The method in brief: as §1
The target in experiment [5] is Neu5Ac(a2-3)Gal6S(b1-4)GlcNAc. In outline:
as §1

Experiment [6] addresses Neu5Ac(a2-3)[GalNAc(b1-4)]Gal(b1-4)GlcNAc. The method in brief:
as §1

Experiment [7] deals with Neu5Ac(a2-3)[GalNAc(b1-4)]Gal(b1-4)GlcNAc(b1-3)GalNAc. The method in brief: as §1
Experiment [8] deals with Neu5Ac(a2-6)Gal(b1-4)GlcNAc(b1-2)[Neu5Ac(a2-6)Gal(b1-4)GlcNAc(b1-6)]Man(a1-6)[Neu5Ac(a2-6)Gal(b1-4)GlcNAc(b1-2)Man(a1-3)][GlcNAc(b1-4)]Man(b1-4)GlcNAc(b1-4)GlcNAc. In outline: as §1
For experiment [9], the target named is Neu5Ac(a2-6)Gal(b1-4)GlcNAc(b1-3)Gal(b1-4)GlcNAc(b1-3)Gal(b1-4)GlcNAc(b1-2)Man(a1-3)[Neu5Ac(a2-6)Gal(b1-4)GlcNAc(b1-3)Gal(b1-4)GlcNAc(b1-3)Gal(b1-4)GlcNAc(b1-2)Man(a1-6)]GalNAc. The method in brief: as §1
For the next experiment, the target named is Neu5Ac(a2-6)GalNAc. The method in brief:
as §1

Experiment [10] addresses Neu5Ac(a2-6)GalNAc(b1-4)GlcNAc. The method in brief: as §1
For experiment [11], the target named is Neu5Ac(a2-8)Neu5Ac(a2-3)[Gal(b1-3)GalNAc(b1-4)]Gal(b1-4)Glc. The method in brief:
as §1

The target in experiment [12] is Neu5Ac(b2-6)Gal(b1-4)GlcNAc. In outline: as §1
The target of another experiment is Neu5Gc(a2-6)GalNAc. In outline:
as §1

Shown is part of a subset that was picked to be rich in the strongest signals.

B1: pilr alpha (protein)
chain: MLYGVTQPKHLSASMGGSVEIPFSFYYPWELATAPDVRISWRRGHFHRQSFYSTRPPSIHKDYVNRLFLNWTEGQKSGFLRISNLQKQDQSVYFCRVELDTRSSGRQQWQSIEGTKLSIT
Regarding B1, the “glycan array binding signal (z-score)” value in experiment [1] is -0.231; in [2] it was -0.149; in experiment [3], -0.173; in experiment [4], -0.533; in [5], -0.007; in [6], -0.65. The “glycan array binding signal (z-score)” value was 0.118 in experiment [7]; 0.09 in experiment [8]; 1.89 in experiment [9]; -0.546 with Neu5Ac(a2-6)GalNAc; -0.492 in experiment [10]; -0.167 in [11]. For the same molecule, the figures for the “glycan array binding signal (z-score)” value (in experiment [12]; with Neu5Gc(a2-6)GalNAc) were -0.768 and -0.353, respectively.
